Assay results taken from PubChem BioAssay.
Active and inactive are the calls of the source. Unless noted, no rule for the calls is given here.

Columns and labels:
[1] = tested on: Wnt5a (protein binding on small-molecule microarray); test: Wnt5a binders on small-molecule microarray, primary screen, biophysical, 635/667 nm fluorescence (AID 1142); details: 635 nm fluorescence, higher = more signal;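 also: fluorescence read at 667 nm with signal to noise per printed feature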
[2] = cell viability in Huh7 cells, primary screen, cytotoxicity control for HCV replication inhibitor project, CellTiter-Glo luminescence, basal, 48 h (AID 1143); details: Huh7 HCV replicon, higher = more signal, called active from +8 up or from −8 down;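 also: Huh7 hepatoma cells carrying a hepatitis C replication reporter with no stimulus; test concentration not given here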
[3] = P. aeruginosa biofilm formation inhibitors, primary screen, PAO1 strain, BacTiter-Glo luminescence, LB-PBS (AID 1144); details: 12 h, higher = more signal
[4] = CREB reporter modulators without forskolin, primary screen, cell-based, PC12, CRE-LacZ reporter, unstimulated (AID 1145); details: no forskolin, luminescence, 4.5 h, higher = more signal, called active from +8 up or from −8 down
[5] = CREB reporter modulators under forskolin, primary screen, cell-based, PC12, CRE-LacZ reporter, forskolin-stimulated (AID 1146); details: luminescence, 4.5 h, higher = more signal, called active from +8 up or from −8 down;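 also: PC12 cells with 6xCRE LacZ reporter stimulated by forskolin 10 µM; beta-galactosidase reporter signal reflecting CREB driven transcription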
[6] = target: Streptavidin (Streptomyces avidinii) (UniProt P22629); test: streptavidin binders on small-molecule microarray, primary screen, artefact control for SMM compound annotation, biophysical, 635/667 nm fluorescence (AID 1147); details: streptavidin binding, higher = more signal;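 also: signal reflects streptavidin binding to arrayed compounds as a control protein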
Streptavidin (Streptomyces avidinii), sequence (P22629 whole entry, looked up): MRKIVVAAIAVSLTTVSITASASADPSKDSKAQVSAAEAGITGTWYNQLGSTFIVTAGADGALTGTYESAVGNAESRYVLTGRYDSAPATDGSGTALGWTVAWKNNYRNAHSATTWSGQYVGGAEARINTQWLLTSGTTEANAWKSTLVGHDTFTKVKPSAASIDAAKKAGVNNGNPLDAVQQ

[7] = small-molecule binders of probe aInhba, primary screen, biochemical, small-molecule microarray, 635/667 nm fluorescence (AID 1148); details: higher = more signal;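 also: score merges 667nm spot fluorescence with signal-to-noise for antibody binding to printed compounds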
Torsin-1A (Homo sapiens) [8] = target: Torsin-1A (Homo sapiens) (UniProt O14656); test: torsin A binders from cell lysate, primary screen, small-molecule microarray, wild-type, 635/667 nm (AID 1149); details: COS7 hTOR1A-WT lysate, 635 nm fluorescence, higher = more signal
Torsin-1A (Homo sapiens), sequence (O14656 whole entry, looked up): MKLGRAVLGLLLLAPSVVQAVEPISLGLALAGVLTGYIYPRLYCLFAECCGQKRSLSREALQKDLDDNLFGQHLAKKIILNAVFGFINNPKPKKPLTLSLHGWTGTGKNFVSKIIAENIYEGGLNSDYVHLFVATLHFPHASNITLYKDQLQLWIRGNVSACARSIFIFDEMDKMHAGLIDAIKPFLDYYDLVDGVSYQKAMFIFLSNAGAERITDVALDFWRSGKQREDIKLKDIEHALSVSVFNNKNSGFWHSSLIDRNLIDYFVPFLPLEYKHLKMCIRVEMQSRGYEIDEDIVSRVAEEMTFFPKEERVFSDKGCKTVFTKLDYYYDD

Torsin-1A (Homo sapiens) [9] = target: Torsin-1A (Homo sapiens) (UniProt O14656); test: small-molecule binders of mutant TOR1A in lysate, primary screen, cell lysate, small-molecule microarray, COS7 lysate, 635/667 nm fluorescence (AID 1150); details: COS7 hTOR1A mutant lysate, 635 nm fluorescence, higher = more signal;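 also: score pools 667 nm emission and signal to noise measuring lysate protein binding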
[10] = tested on: Sonic hedgehog protein (Shh); test: small-molecule binders of Shh protein, primary screen, biochemical, small-molecule microarray, 635/667 nm fluorescence (AID 1151); details: small-molecule microarray binding, 635 nm fluorescence; higher = more signal;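 also: Shh protein binding to compounds spotted on small-molecule microarray slides; score combines spot fluorescence intensity with signal-to-noise across triplicate slides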
[11] = E. coli DRC41 culture turbidity changes, primary screen, E. coli filamentation inducer project, strain DRC41, OD650, 48 h (AID 1152);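 also: E. coli MC1000 strain DRC41 lacking acrAB efflux pump and sulA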; details: E. coli DRC41 (acrAB sulA), higher = more signal, called active from +8 up or from −8 down
[12] = small-molecule binders of probe aLefty1, primary screen, biochemical, small-molecule microarray, 635/667 nm fluorescence (AID 1153); details: higher = more signal;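 also: score merges spot fluorescence with signal-to-noise ratio from the scanned slide images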
[13] = PSAC antagonists in infected red cells, primary screen, cell-based, P. falciparum Indochina, OD700, 1 h (AID 1154); details: P. falciparum Indochina infected RBC osmotic lysis, higher = more signal, called active from +8 up or from −8 down
[14] = PSAC antagonists in infected red cells, primary screen, cell-based, P. falciparum Indochina, OD700, 2 h (AID 1155);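 also: lysis reports solute entry through the parasite surface anion channel PSAC; channel blockers reduce lysis of infected cells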; details: P. falciparum Indochina infected erythrocytes, osmotic lysis OD700; higher = more signal, called active from +8 up or from −8 down
[15] = osmotic lysis modulators in infected erythrocytes, primary screen, PSAC antagonist project, cell-based, P. falciparum Indochina, OD700, 3 h (AID 1156); details: higher = more signal, called active from +8 up or from −8 down
[16] = PSAC antagonists in infected red cells, primary screen, cell-based, P. falciparum Indochina, OD700, 18 h (AID 1157); details: P. falciparum Indochina infected erythrocytes, osmotic lysis OD700, 18 h; higher = more signal, called active from +8 up or from −8 down
[17] = modulators of S6 phosphorylation in cells, primary screen, cell-based, A549, cytoblot, luminescence, serum-stimulated (AID 1158); details: A549 phospho-S6 cytoblot, 5 h, higher = more signal;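 also: serum-stimulated A549 lung adenocarcinoma cells; signal is phosphorylated S6 detected by cytoblot immunostaining with HRP secondary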
[18] = target: NADPH oxidase 2 (Homo sapiens) (UniProt P04839); test: NOX2-dependent H2O2 signal modulators, primary screen, NOX inhibitor project, cell-based, HEK293-NOX2, PMA-stimulated, Amplex Red fluorescence (AID 1159); details: 45 min, higher = more signal, called active from +8 up or from −8 down; also: test concentration not given here
NADPH oxidase 2 (Homo sapiens), sequence (P04839 whole entry, looked up): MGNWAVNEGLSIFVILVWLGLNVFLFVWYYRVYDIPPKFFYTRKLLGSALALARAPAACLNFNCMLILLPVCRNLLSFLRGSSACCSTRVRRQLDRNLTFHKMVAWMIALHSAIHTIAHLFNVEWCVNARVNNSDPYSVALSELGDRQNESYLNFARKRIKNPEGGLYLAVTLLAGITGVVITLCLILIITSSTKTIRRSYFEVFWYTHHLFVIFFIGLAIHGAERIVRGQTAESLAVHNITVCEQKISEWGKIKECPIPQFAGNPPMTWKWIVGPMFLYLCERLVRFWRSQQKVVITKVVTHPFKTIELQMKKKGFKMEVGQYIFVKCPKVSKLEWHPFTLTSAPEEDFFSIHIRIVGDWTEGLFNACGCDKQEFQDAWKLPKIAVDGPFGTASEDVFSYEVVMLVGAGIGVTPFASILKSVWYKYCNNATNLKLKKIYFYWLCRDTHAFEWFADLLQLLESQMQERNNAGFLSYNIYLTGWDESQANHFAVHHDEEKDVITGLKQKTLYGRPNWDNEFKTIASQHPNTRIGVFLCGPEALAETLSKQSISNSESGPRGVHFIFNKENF

[19] = target: NADPH oxidase 4 (Homo sapiens) (UniProt Q9NPH5); test: NOX4-dependent H2O2 signal modulators, primary screen, NOX inhibitor project, cell-based, HEK293-NOX4, tetracycline-induced, Amplex Red fluorescence (AID 1160); details: 45 min, higher = more signal, called active from +8 up or from −8 down
NADPH oxidase 4 (Homo sapiens), sequence (Q9NPH5 whole entry, looked up): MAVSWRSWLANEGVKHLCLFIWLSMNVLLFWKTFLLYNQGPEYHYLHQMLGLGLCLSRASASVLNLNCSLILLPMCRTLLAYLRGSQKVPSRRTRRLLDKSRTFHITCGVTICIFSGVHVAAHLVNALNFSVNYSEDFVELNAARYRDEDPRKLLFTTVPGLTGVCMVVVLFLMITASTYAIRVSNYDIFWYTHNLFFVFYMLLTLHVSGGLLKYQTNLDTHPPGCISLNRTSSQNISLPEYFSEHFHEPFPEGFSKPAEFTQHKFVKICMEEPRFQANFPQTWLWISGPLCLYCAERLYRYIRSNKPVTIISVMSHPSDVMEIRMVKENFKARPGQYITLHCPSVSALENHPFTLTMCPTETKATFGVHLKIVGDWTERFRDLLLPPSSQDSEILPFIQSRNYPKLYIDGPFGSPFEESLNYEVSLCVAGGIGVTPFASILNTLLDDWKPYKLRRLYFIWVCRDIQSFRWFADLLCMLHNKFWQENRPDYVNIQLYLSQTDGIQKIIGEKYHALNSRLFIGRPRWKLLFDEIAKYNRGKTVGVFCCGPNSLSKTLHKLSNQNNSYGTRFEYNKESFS

[20] = target: NADPH oxidase 5 (Homo sapiens) (UniProt Q96PH1); test: NOX5-dependent H2O2 signal modulators, primary screen, NOX inhibitor project, cell-based, HEK293-NOX5, Amplex Red fluorescence (AID 1161); details: HEK293-NOX5, ionomycin, 45 min, higher = more signal
NADPH oxidase 5 (Homo sapiens), sequence (Q96PH1 whole entry, looked up): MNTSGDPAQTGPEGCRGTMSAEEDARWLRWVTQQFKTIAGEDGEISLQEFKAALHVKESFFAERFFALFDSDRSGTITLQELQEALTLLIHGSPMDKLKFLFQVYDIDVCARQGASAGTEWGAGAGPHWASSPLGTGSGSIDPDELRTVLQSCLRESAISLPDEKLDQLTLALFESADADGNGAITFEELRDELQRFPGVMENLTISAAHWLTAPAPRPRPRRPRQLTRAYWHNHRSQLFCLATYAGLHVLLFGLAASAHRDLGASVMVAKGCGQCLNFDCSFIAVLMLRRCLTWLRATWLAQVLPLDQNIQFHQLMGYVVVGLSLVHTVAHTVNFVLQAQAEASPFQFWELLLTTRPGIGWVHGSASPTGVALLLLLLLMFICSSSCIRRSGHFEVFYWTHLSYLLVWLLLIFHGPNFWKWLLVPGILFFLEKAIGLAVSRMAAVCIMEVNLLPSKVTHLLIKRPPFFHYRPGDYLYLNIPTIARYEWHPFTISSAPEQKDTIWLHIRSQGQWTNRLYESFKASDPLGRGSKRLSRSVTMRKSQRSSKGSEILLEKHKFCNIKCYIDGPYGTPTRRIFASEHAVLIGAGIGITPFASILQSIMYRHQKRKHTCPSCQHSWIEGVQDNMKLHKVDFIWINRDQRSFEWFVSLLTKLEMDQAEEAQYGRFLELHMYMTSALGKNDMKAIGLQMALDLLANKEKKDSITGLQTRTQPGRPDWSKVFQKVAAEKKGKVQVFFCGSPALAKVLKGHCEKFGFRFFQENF

Row | SMILES | composite z-score [1] | z-score [2] | z-score [3] | z-score [4] | z-score [5] | composite z-score [6] | composite z-score [7] | composite z-score (Torsin-1A (Homo sapiens) [8]) | composite z-score (Torsin-1A (Homo sapiens) [9]) | composite z-score [10] | z-score [11] | composite z-score [12] | z-score [13] | z-score [14] | z-score [15] | z-score [16] | z-score [17] | z-score [18] | z-score [19] | z-score [20]
1 | COc1ccc(COC(=O)NN=C2C[C@@H](O)[C@@H](O)[C@@H]3[C@@H]4C(=O)N(Cc5ccc6c(c5)OCO6)C(=O)[C@@H]4CC[C@H]23)cc1 | -0.343 | 0.0813 (inactive) | 0.939 (inactive) | 0.96 (inactive) | 0.0695 (inactive) | 0.61 | 0.0018 | -0.878 | -0.647 | -1.32 | 0.701 (inactive) | 0.781 | 15.7 (active) | 2.17 (inactive) | 0.18 (inactive) | 0.845 (inactive) | 0.767 | -0.657 (inactive) | 0.186 (inactive) | 0.138
2 | O=C1[C@H]2[C@H]3[C@H](O)[C@H](O)CC(=NOCc4ccccc4)[C@H]3CC[C@H]2C(=O)N1C1CCCCC1 | -0.0056 | -1.79 (inactive) | 0.415 (inactive) | 0.52 (inactive) | -0.262 (inactive) | 0.457 | -0.0917 | 0.161 | 1.03 | 0.449 | -0.135 (inactive) | -0.0222 | 21.3 (active) | 2.36 (inactive) | 0.43 (inactive) | 0.842 (inactive) | -0.441 | -0.622 (inactive) | -1.09 (inactive) | -4.07
3 | C[C@@H](c1ccccc1)N1C(=O)[C@H]2[C@H]3[C@H](O)[C@H](O)CC(=NNC(=O)OCc4ccccc4)[C@@H]3CC[C@H]2C1=O | 0.15 | 0.231 (inactive) | -0.479 (inactive) | -0.38 (inactive) | 0.0869 (inactive) | -0.31 | -0.335 | 3.35 | 3.49 | 2 | 0.362 (inactive) | -0.0294 | 0.0012 (inactive) | 0.461 (inactive) | -0.694 (inactive) | 0.329 (inactive) | -0.136 | -0.065 (inactive) | 1.07 (inactive) | -0.0584
4 | CCCNC(=O)OC[C@H]1O[C@H](CCON=C[C@@H](NS(=O)(=O)c2ccc(C)cc2)[C@H](C)C=CCC(=O)OC)C=C[C@@H]1Oc1ccc(OC)cc1 | -0.208 | -1.47 (inactive) | 0.169 (inactive) | 3.17 (inactive) | 0.26 (inactive) | -0.0974 | 0.316 | 0.0067 | 0.488 | -0.0635 | 0.0368 (inactive) | 0.0633 | 5.01 (inactive) | 1.2 (inactive) | 0.518 (inactive) | 0.441 (inactive) | -0.81 | 0.173 (inactive) | 0.361 (inactive) | -0.746
5 | COC(=O)[C@@H]1CC[C@H](C)[C@@H](c2ccc(C)cc2)N1C(=O)c1ccc(C=NO[C@@H](C)c2cc(-c3c(C)cc(C)cc3C)no2)cc1 | 0.153 | -1.31 (inactive) | 0.209 (inactive) | -0.0591 (inactive) | -0.187 (inactive) | 0.152 | -0.0986 | 1.62 | 0.763 | 0.707 | 0.934 (inactive) | -0.242 | 1.12 (inactive) | 0.804 (inactive) | 0.894 (inactive) | 0.662 (inactive) | 0.677 | 0.564 (inactive) | 0.945 (inactive) | 0.406
6 | COc1ccc(OC[C@@H]2CC3[C@@H](c4ccc(Br)cc4)[C@H](C)CC[C@H]3C(=O)O2)cc1 (stereo not given in full) | -0.223 | -0.513 (inactive) | -0.12 (inactive) | 1.9 (inactive) | -0.462 (inactive) | 0.0139 | -0.202 | 0.327 | 0.832 | 0.391 | -0.594 (inactive) | -0.106 | 4.49 (inactive) | 1.7 (inactive) | 0.85 (inactive) | 0.759 (inactive) | 0.338 | -0.803 (inactive) | -0.178 (inactive) | -0.351
7 | CCN1C(=O)[C@H]2[C@H]3[C@H](O)[C@H](O)CC(=NOC(C)CN4CCCc5nc(C)c(C)cc54)[C@@H]3CC[C@H]2C1=O (stereo not given in full) | 0.223 | 0.433 (inactive) | 1.17 (inactive) | -0.882 (inactive) | -0.271 (inactive) | -0.0317 | 0.134 | 0.46 | 0.456 | 0.906 | 0.223 (inactive) | 0.603 | 1.25 (inactive) | 0.59 (inactive) | -0.121 (inactive) | 0.588 (inactive) | -0.461 | -1 (inactive) | -0.772 (inactive) | -0.298
8 | CC(C)=NO[C@H](C)c1cn([C@@H]2COC[C@H]2O)nn1 | 0.185 | 0.495 (inactive) | -1.16 (inactive) | 0.099 (inactive) | -0.0851 (inactive) | -0.085 | -0.0963 | 0.455 | 0.461 | 0.477 | 0.36 (inactive) | -0.0518 | 0.813 (inactive) | 0.935 (inactive) | 0.627 (inactive) | 0.489 (inactive) | 0.381 | 0.0279 (inactive) | 0.549 (inactive) | 0.595
